Assay results taken from PubChem BioAssay (EPA / NIEHS).
Results filed as inconclusive are left out. Active and inactive are the calls of the source. The calls were made as follows: active = hit-call score of the fitted dose curve at least 0.9, where 1 is the maximum; inconclusive = response in the unintended direction; inactive = score below 0.9.

Experiment: CCTE_Harrill_HTTr_CellCount_MCF7: CCTE's Cell Proliferation Assessment for the High-Throughput Transcriptomics (HTTr) Platform, Harrill Lab (AID 2284012);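 also: intended direction is loss of nuclei count meaning fewer cells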
In short: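 For this full-screen endpoint, MCF-7 cultures received eight compound dilutions for six hours. Well nuclei counts from Hoechst imaging were analyzed relative to DMSO.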
With `CCOC(=O)c1ccccc1C(=O)OCC` the outcome was “inactive”.
With `CSC(C)(C)C=NO` the outcome was “inactive”.
With `O=[N+]([O-])c1ccccc1` the outcome was “inactive”.
With `CCOP(=S)(NC(C)C)Oc1ccccc1C(=O)OC(C)C` (configuration not stated) the outcome was “inactive”.
For `O=P1(N(CCCl)CCCl)NCCCO1` (configuration not stated), the outcome was “inactive”.
With `CCCCC(CC)COC(=O)c1c(Br)c(Br)c(Br)c(Br)c1C(=O)OCC(CC)CCCC` (configuration not stated) the outcome was “inactive”.
In the case of `O=C(O)CF`, the outcome is reported as “inactive”.
For `O=NN1CCCC1`, the outcome was “inactive”.
With `Cc1c([N+](=O)[O-])cc2c(c1[N+](=O)[O-])C(C)(C)CC2(C)C` the outcome was “inactive”.
With `O=C(O)C(Cl)Cl` the outcome was “inactive”.
With `CCCCN(CCCC)N=O` the outcome was “inactive”.
With `N#Cc1ccc(O)cc1` the outcome was “inactive”.
In the case of `C/C(=N\NC(=O)Nc1cc(F)cc(F)c1)c1ncccc1C(=O)O`, the outcome is reported as “inactive”.
In the case of `CCCCc1ccccc1`, the outcome is reported as “inactive”.
With `CC(Cc1ccc(OCC(=O)O)cc1)NCC(O)c1csc(C(F)(F)F)n1` (configuration not stated) the outcome was “inactive”.
With `c1ccc2c(c1)sc1ccccc12` the outcome was “inactive”.
For `CCOS(=O)(=O)OCC`, the outcome was “inactive”.
With `Cc1cccc(N)c1` the outcome was “inactive”.
In the case of `Cc1ccc(O)cc1C`, the outcome is reported as “inactive”.
For `O=[N+]([O-])c1ccc(Cl)c(Cl)c1`, the outcome was “inactive”.
In the case of `CC(O)C#N` (configuration not stated), the outcome is reported as “inactive”.
In the case of `Nc1ccc([N+](=O)[O-])cc1Cl`, the outcome is reported as “inactive”.
For `CCCN(CCC)c1c([N+](=O)[O-])cc(C(C)C)cc1[N+](=O)[O-]`, the outcome was “inactive”.
In the case of `CCCCOCC1CO1` (configuration not stated), the outcome is reported as “inactive”.
For `CC(C)(C)OOC(C)(C)C`, the outcome was “inactive”.
For `COP(=O)(O)OC`, the outcome was “inactive”.
For `CCOP(=S)(S)OCC`, the outcome was “inactive”.
